Assay results taken from PubChem BioAssay AID1159606 (Sanford-Burnham Center for Chemical Genomics, 2016).
About 7,300 (2%) of roughly 360,000 compounds were called active. The entries come from a sample that favours actives as a whole. Unmarked numbers belong to inactive results. Rule as the data show it: active = inhibition above about 50%; inactive = the rest.

Experiment: inhibitors of TWEAK-Fn14 signaling, primary screen, luciferase reporter cells, uHTS (AID 1159606)
Details: TWEAK-stimulated Fn14 reporter cells, luciferase luminescence, 8 h; at 10 µM; active compounds read high

Structure (SMILES) | inhibition
O=C(COc1ccc(S(=O)(=O)NCCc2ccccc2)cc1)N1CCCC1 | 11.6%
COc1cc2[nH]c(=S)n(Cc3ccc(F)cc3)c(=O)c2cc1OC | -27%
C=CCn1c(=S)[nH]c2scc(-c3ccco3)c2c1=O | 2.15%
COc1ccc(C(=O)CSc2n[nH]c(N)n2)cc1 | -14.2%
COC(=O)[C@@]1(Cc2ccc(F)cc2)[C@H]2c3cc(C(=O)N(C)C)n(CCc4c[nH]c5ccc(OC)cc45)c3C[C@H]2CN1C(=O)c1ccccc1 | 34.5%
O=C(Nc1cccc(NC(=O)c2ccccc2[N+](=O)[O-])c1)c1ccccc1Cl | -3.52%
Cc1nn(-c2ccccc2)c(C)c1/C=C/C(=O)OC(C)C(N)=O (centres undefined) | -4.83%
C=CCOC(=O)C1=C(C)NC(C)=C(C(=O)OCC=C)C1c1cccs1 | 20.3%
Cc1cccc(CN2CCN(C3CN(Cc4cn(Cc5ccccc5F)nn4)S(=O)(=O)C3)CC2)c1 (centres undefined) | -19.2%
CCCc1c(-c2ccccc2F)ncn1Cc1ccccc1OC | 2.25%
COC(=O)CSc1ncnc2c1cnn2-c1ccc(C)cc1C | -11.2%
O=C(NCc1ccccn1)[C@@H]1CCCN1C(=O)[C@@H]1CCCN1C(=O)c1ccccc1 | 7.41%
CSc1nnc(NC(=O)c2nc(S(=O)(=O)Cc3ccc(C)cc3)ncc2Cl)s1 | 92% (active)
Cc1nc2ccc(NC(=O)N3CCC(c4ccccc4)C3)cc2nc1C (centres undefined) | 0.79%
O=S(=O)(NCC1CCCO1)c1cnc(Cl)c(Cl)c1 (centres undefined) | 61.4% (active)
CCOC(=O)C1CCCN(C(=O)C2CCN(S(=O)(=O)c3ccc(Cl)c(C(F)(F)F)c3)CC2)C1 (centres undefined) | -2.02%
CCOC(=O)C1(CC2CCCCO2)CCN(Cc2nc(-c3cccs3)oc2C)CC1 (centres undefined) | -0.53%
CC(=O)N1CCSc2ccc(S(=O)(=O)N3CCC(C)CC3)cc21 | 10.4%
COC(=O)CCNc1ccc2c(c1)OCCO2 | 93.8% (active)
COCCNc1nc(Nc2ccccc2Cl)c2sc(-c3ccccc3)cc2n1 | -18.2%
Cc1cccc(-n2c(SCC(N)=O)nc3c(c2=O)C2(CCCCC2)Cc2ccccc2-3)c1 | 54% (active)
Clc1ccc(Cn2ncc3c(NCc4cccnc4)ncnc32)cc1 | 31.4%
CC1(C)Oc2ccc3ccc(=O)oc3c2/C(=N/O)C1=O | 3.76%
CCN1CCC(O)(/C=C/c2ccc(C)cc2)C(C(=O)/C=C/c2ccc(C)cc2)C1 (centres undefined) | 88.3% (active)
